Test results published in PubChem BioAssay AID588579 (National Center for Advancing Translational Sciences (NCATS), 2011).
About 2,200 (0.55%) of roughly 400,000 compounds were called active. Not shown: some 1% with an inconclusive outcome. Calls come from the whole dose curve; as a rule, active = well fitted inhibition curve with a large enough effect; inconclusive = small, poorly fitted or top-dose-only effect, or another doubt; inactive = no such curve, though single readings can be large or run the other way. The entries come from a sample that favours actives as a whole.

Target: DNA polymerase kappa (Homo sapiens) (UniProt Q9UBT6)
Sequence (Q9UBT6 whole entry, looked up): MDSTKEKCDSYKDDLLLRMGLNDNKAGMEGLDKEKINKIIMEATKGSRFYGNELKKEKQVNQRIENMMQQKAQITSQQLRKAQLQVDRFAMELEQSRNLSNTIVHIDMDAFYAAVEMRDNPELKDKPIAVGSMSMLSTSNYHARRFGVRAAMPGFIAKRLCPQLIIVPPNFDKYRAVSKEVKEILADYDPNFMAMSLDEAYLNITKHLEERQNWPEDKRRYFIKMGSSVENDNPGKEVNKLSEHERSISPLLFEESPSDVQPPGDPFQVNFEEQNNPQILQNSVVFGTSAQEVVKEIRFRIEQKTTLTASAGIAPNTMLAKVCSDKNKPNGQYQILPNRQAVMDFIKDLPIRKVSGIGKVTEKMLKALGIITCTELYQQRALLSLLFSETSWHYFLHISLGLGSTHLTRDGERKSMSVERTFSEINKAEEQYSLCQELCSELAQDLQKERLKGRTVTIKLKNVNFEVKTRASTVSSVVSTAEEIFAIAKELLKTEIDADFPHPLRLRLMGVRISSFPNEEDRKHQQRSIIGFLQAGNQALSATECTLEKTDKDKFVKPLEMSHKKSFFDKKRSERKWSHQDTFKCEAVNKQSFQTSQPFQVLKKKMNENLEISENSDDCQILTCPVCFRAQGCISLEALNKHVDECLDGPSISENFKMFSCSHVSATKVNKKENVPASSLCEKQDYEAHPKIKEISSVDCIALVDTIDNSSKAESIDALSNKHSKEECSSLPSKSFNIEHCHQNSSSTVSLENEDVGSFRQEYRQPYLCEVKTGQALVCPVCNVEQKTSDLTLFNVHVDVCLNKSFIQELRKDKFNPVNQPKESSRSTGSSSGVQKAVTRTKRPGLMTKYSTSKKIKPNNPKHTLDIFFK
Test: qHTS for Inhibitors of Polymerase Kappa
Details: purified Pol kappa, fluorescent DNA synthesis assay, 10 min; series mostly up to 107 µM; activity, negative = inhibition: at the top concentration
Summary of the method: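 10 nM Pol kappa preincubated 15 min at room temperature with compounds, then reaction started with substrate at 50 nM final. Fluorescence read kinetically at 0 and 10 min; buffer-only wells served as negative control.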
% is set by controls: 0 for no effect and ±100 for the full control effect; potency is the fitted concentration of half-maximal effect.

activity, negative = inhibition, inactive:
Cn1cc(-c2nc3cnc(N4CCNCC4)nc3n(CCc3ccccc3)c2=O)c2ccccc21 -11.8% [at 60.1 µM], COc1ccc(C[C@H](N)C(=O)N[C@@H]2[C@H](O)[C@H](n3cnc4c(N(C)C)ncnc43)O[C@@H]2CO)cc1 -1.14% [at 12 µM], Cc1ccc(-c2ncc(Cl)cc2-c2ccc(S(C)(=O)=O)cc2)cn1 1.36% [at 60.1 µM], COc1ccc(-c2ccnc(SCC(=O)N3CCOCC3)n2)cc1 -3.52%, C(=Nc1ccc(/C=C/c2ccnc3ccccc23)cc1)Nc1ccc(/C=C/c2ccnc3ccccc23)cc1 -6.28%, CC(C)(C)OC(=O)N(Cc1ccco1)S(=O)(=O)c1ccccc1Br -16.3%, CC(=O)Nc1ccc(NC(=O)C2CCCN2S(=O)(=O)c2cccc(C(F)(F)F)c2)cc1 (centres undefined) 3.23%, O=C(Nc1cc(Cl)ccc1N1CCOCC1)c1ccc(N2CCCC2=O)cc1 0.0706%, N#Cc1ccc[n+](CC(=O)c2ccc(F)cc2)c1 1.76%, C[C@H]1CCC[C@@]2(C)CCCC[C@]12O 9.76% [at 60.1 µM], CC1(C)N=C(SCc2ccccc2Cl)c2ccccc2N1 -2.08%, CN(c1ccccc1)S(=O)(=O)c1ccc(Cl)c(C(=O)OCC(=O)N2CCOCC2)c1 8.17%, COc1ccc(OC)c2sc(N3CCN(C(=O)C4COc5ccccc5O4)CC3)nc12 (centres undefined) 0.367% [at 60.1 µM], COCCn1c(=O)c(CCc2ccccc2)nc2cncnc21 0.194% [at 60.1 µM], NC(=O)[C@H]1CC2(CC(c3cccc(NC(=O)[C@H]4CCC(=O)N4)c3)=NO2)CN1C(=O)c1ccccc1C(=O)c1ccccc1 (some centres undefined) 0.723%, COc1ccccc1CNc1ccnc(-c2c(C)noc2C)n1 5.78% [at 60.1 µM], Cn1c(=O)c2ccccc2n(CC(=O)Nc2ccc3c(c2)OCCO3)c1=O -1.46%, Cc1cccc(CN2Cc3cccc4c3[C@H](C=CC4)CC2=S)c1 -2.46%, Nc1nc2c(ncn2[C@@H]2O[C@H](COP(=O)(O)OP(=O)(O)OP(=O)(O)O)[C@@H](O)C2O)c(=O)[nH]1 (some centres undefined) -4.75% [at 19.4 µM], Oc1ccc(-c2c(-c3ccccc3)nn3c(C(F)(F)F)cc(C(F)(F)F)nc23)cc1 -10.8% [at 12 µM], Cc1cccc(NC(=O)COC(=O)c2ccccc2OCc2cccc(Br)c2)c1 -5.63%, COC1C[C@@H](O[C@@H]2C(C)C(=O)OC(C)C(C)C(O)C(C)C(=O)[C@@]3(CO3)CC(C)C(OC3OC(C)CC(N(C)C)C3O)C2C)OC(C)[C@@H]1O (some centres undefined) 1.62% [at 60.1 µM], CC(=O)c1cccc(Nc2ccc3cc(S(=O)(=O)N4CCC(C)CC4)ccc3n2)c1 -6.41%, CN1CCN(C(=O)c2cnn(-c3ccccc3)c2NC(=O)c2ccc([N+](=O)[O-])cc2)CC1 -13.2%, COc1ccc(Nc2cc(C(=O)NCCCN(C)c3ccccc3)c3ccccc3n2)c(OC)c1 -14.6% [at 60.1 µM], O=C1CCC[C@@H]2C[C@@]3(C[C@@H]4CCN1[C@H]24)Nc1ccccc1NC3=NCc1ccccc1 0%, CCOC(=O)C1C/C(=C\C(C)=O)c2cccc(C(F)(F)F)c2O1 (centres undefined) -16%, Cc1nc2cnc(N3CCNCC3)nc2n(Cc2ccc(F)cc2)c1=O -14.4% [at 60.1 µM], CCn1ccnc1C[C@@H]1COc2ccccc2O1 -7.82% [at 19.4 µM], CC(=O)c1ccc(NC(=O)CSc2nnc(NC(=O)Nc3ccccc3)s2)cc1 5.47% [at 60.1 µM], CC(C)[C@@H]1NC(=O)[C@H](Cc2ccccc2)NC(=O)[C@@H](CC(=O)O)NC(=O)CNC(=O)[C@H](CCCNC(=N)N)NC1=O 4% [at 19.4 µM], O=c1/c(=C/c2ccc(CNS(=O)(=O)c3ccccc3)o2)sc2n1CCN=2 3.56% [at 60.1 µM]

Potency, active:
COc1cc(/C=C2\C(=N)N3N=C(CC(=O)N4CCOCC4)SC3=NC2=O)cc(OC)c1OC 31.6 µM, CS(=O)(=O)c1ccc2c(c1)SC1=NC(=O)/C(=C/c3ccco3)C(=N)N12 35.5 µM, CN(C(=O)COC(=O)c1cc(-c2ccco2)nc2ccccc12)C1CCS(=O)(=O)C1 (centres undefined) 20 µM, Cc1ccccc1NC(=O)CN1C(=O)N/C(=C\c2cccn2-c2cccc(C(=O)O)c2)C1=O 14.1 µM, Cc1cc(C)c2nc(-c3ccco3)cc(C(=O)O)c2c1 22.4 µM, OCCNc1ncnc2oc(-c3ccco3)c(-c3ccco3)c12 11.2 µM

Potency, inactive:
COc1ccc(OCc2n[nH]c(=S)n2N)cc1
